Measured values taken from PubChem BioAssay.
Potency and affinity values are given separately. Inconclusive results are not listed. Entries that show only a call come without a potency. Calls of active or inactive are those of the source. How the calls were made is not given here.

Test: IGROV1 cell killing – plate reader, dry powder samples, PAX8 inhibitor project, dose response (AID 743043);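 further: more negative means fewer viable cells or more cytotoxicity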
Conditions: IGROV1 ovarian cancer cell cytotoxicity; series mostly up to 35 µM

Row | Compound | outcome
1 | COCC(=O)N1[C@H](CO)[C@H](c2ccc(-c3cccnc3)cc2)[C@@H]1C#N | inactive
2 | COc1cccc(C#Cc2ccc([C@@H]3[C@@H](C#N)N(C(=O)C4CCCC4)[C@@H]3CO)cc2)c1 | inactive
3 | N#C[C@@H]1[C@@H](c2ccc(C3=CCCCC3)cc2)[C@@H](CO)N1C(=O)NC1CCCCC1 | inactive
4 | C[C@@H]1CN([C@@H](C)CO)S(=O)(=O)c2ccc(C#CC3CCCC3)cc2O[C@H]1CN(C)Cc1cccnc1 | inactive
5 | N#C[C@H]1[C@@H](c2ccc(C3=CCCC3)cc2)[C@@H](CO)N1C(=O)NC1CCCCC1 | inactive
6 | COc1cccc(C#Cc2ccc([C@@H]3[C@@H](C#N)N(C(=O)C4CCCCC4)[C@@H]3CO)cc2)c1 | inactive
7 | COC(=O)[C@@]1(CCS(=O)(=O)c2ccccc2)N=C(c2ccc(OCCCO)cc2)O[C@H]1c1ccccc1 | inactive
8 | CC(C)c1cc(C(=O)OCC(=O)N2CCN(C(=O)c3ccco3)CC2)c(O)c(C(C)C)c1 | inactive

Test: OVCAR-3 cell viability loss – plate reader, dry powder samples, PAX8 inhibitor project, dose response (AID 743044)
Conditions: NIH:OVCAR-3 ovarian cancer cell viability; max activity: at 35 µM unless noted; series mostly up to 50 µM

Row | Compound | outcome
9 | COCC(=O)N1[C@H](CO)[C@H](c2ccc(-c3cccnc3)cc2)[C@@H]1C#N | inactive
10 | COc1cccc(C#Cc2ccc([C@@H]3[C@@H](C#N)N(C(=O)C4CCCC4)[C@@H]3CO)cc2)c1 | inactive
11 | N#C[C@H]1[C@@H](c2ccc(C#Cc3cccc(F)c3)cc2)[C@@H](CO)N1C(=O)C1CCCC1 | inactive
12 | N#C[C@@H]1[C@@H](c2ccc(C3=CCCCC3)cc2)[C@@H](CO)N1C(=O)NC1CCCCC1 | inactive
13 | N#C[C@H]1[C@@H](c2ccc(C3=CCCC3)cc2)[C@@H](CO)N1C(=O)NC1CCCCC1 | inactive
14 | COc1cccc(C#Cc2ccc([C@@H]3[C@@H](C#N)N(C(=O)C4CCCCC4)[C@@H]3CO)cc2)c1 | inactive

Test: toxicity toward immortalized ovarian surface epithelium – cell-based, plate reader, dry powder samples, cytotoxicity control for PAX8 inhibitor project, dose response (AID 743045);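 further: more negative values mean more cell killing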
Conditions: IOSE-T80 ovarian epithelial cells; series mostly up to 35 µM

Row | Compound | outcome
15 | Cn1c(CCN2CCCC2)nc2cc(NS(=O)(=O)c3ccc(Cl)cc3)ccc21 | inactive
16 | COc1ccccc1C#Cc1ccc([C@H]2[C@@H](CO)N(C(=O)C3CCCC3)[C@H]2C#N)cc1 | inactive
17 | COCC(=O)N1[C@H](CO)[C@H](c2ccc(-c3cccnc3)cc2)[C@@H]1C#N | inactive
18 | COc1cccc(C#Cc2ccc([C@@H]3[C@@H](C#N)N(C(=O)C4CCCC4)[C@@H]3CO)cc2)c1 | inactive
19 | N#C[C@H]1[C@@H](c2ccc(C#Cc3cccc(F)c3)cc2)[C@@H](CO)N1C(=O)C1CCCC1 | inactive
20 | C[C@@H]1CN([C@H](C)CO)C(=O)c2cc(NS(=O)(=O)c3ccccc3)ccc2O[C@@H](C)CCCCO[C@@H]1CN(C)Cc1ccc(C(F)(F)F)cc1 | inactive
21 | N#C[C@H]1N[C@H](CO)[C@@H]1c1ccc(C#Cc2ccccc2F)cc1 | inactive
22 | N#C[C@@H]1[C@@H](c2ccc(C3=CCCCC3)cc2)[C@@H](CO)N1C(=O)NC1CCCCC1 | inactive
23 | C[C@@H]1CN([C@@H](C)CO)S(=O)(=O)c2ccc(C#CC3CCCC3)cc2O[C@H]1CN(C)Cc1cccnc1 | inactive
24 | COc1cccc(C#Cc2ccc([C@@H]3[C@@H](C#N)N(C(=O)C4CCCCC4)[C@@H]3CO)cc2)c1 | inactive
25 | COC(=O)[C@@]1(CCS(=O)(=O)c2ccccc2)N=C(c2ccc(OCCCO)cc2)O[C@H]1c1ccccc1 | inactive
26 | CC(C)c1cc(C(=O)OCC(=O)N2CCN(C(=O)c3ccco3)CC2)c(O)c(C(C)C)c1 | inactive
27 | O=C(Nc1ccc(OCC(F)(F)C(F)F)c(C(F)(F)F)c1)c1ccccc1O | inactive

Test: A2780 cell killing – plate reader, dry powder samples, cytotoxicity control, dose response (AID 743046)
Conditions: A2780 ovarian cancer cytotoxicity; series mostly up to 35 µM

Row | Compound | outcome
28 | Cn1c(CCN2CCCC2)nc2cc(NS(=O)(=O)c3ccc(Cl)cc3)ccc21 | inactive
29 | COc1ccccc1C#Cc1ccc([C@H]2[C@@H](CO)N(C(=O)C3CCCC3)[C@H]2C#N)cc1 | inactive
30 | COCC(=O)N1[C@H](CO)[C@H](c2ccc(-c3cccnc3)cc2)[C@@H]1C#N | inactive
31 | COc1cccc(C#Cc2ccc([C@@H]3[C@@H](C#N)N(C(=O)C4CCCC4)[C@@H]3CO)cc2)c1 | inactive
32 | N#C[C@H]1N[C@H](CO)[C@@H]1c1ccc(C#Cc2ccccc2F)cc1 | inactive
33 | N#C[C@@H]1[C@@H](c2ccc(C3=CCCCC3)cc2)[C@@H](CO)N1C(=O)NC1CCCCC1 | inactive
34 | N#C[C@@H]1[C@@H](c2ccc(C#Cc3ccccc3F)cc2)[C@@H](CO)N1C(=O)C1CCCC1 | inactive
35 | N#C[C@H]1[C@@H](c2ccc(C3=CCCC3)cc2)[C@@H](CO)N1C(=O)NC1CCCCC1 | inactive
36 | COc1cccc(C#Cc2ccc([C@@H]3[C@@H](C#N)N(C(=O)C4CCCCC4)[C@@H]3CO)cc2)c1 | inactive
37 | COC(=O)[C@@]1(CCS(=O)(=O)c2ccccc2)N=C(c2ccc(OCCCO)cc2)O[C@H]1c1ccccc1 | inactive
38 | CC(C)c1cc(C(=O)OCC(=O)N2CCN(C(=O)c3ccco3)CC2)c(O)c(C(C)C)c1 | inactive
39 | O=C(CCCN1C(=O)/C(=C\c2ccccc2OC(F)F)SC1=S)Nc1cccnc1 | inactive
40 | O=C(Nc1ccc(OCC(F)(F)C(F)F)c(C(F)(F)F)c1)c1ccccc1O | inactive
41 | O=C(CCCN1C(=O)/C(=C\c2cccc(Br)c2)SC1=S)Nc1ccccn1 | inactive
